Assay results taken from PubChem BioAssay AID2205 (University of Pittsburgh Molecular Library Screening Center, 2009).
Screen size: about 200,000 compounds; about 1,600 (0.8%) were called active.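 The calls were made as follows: active = plate Z-score above 3 for both tubulin-high and condensed-nucleus cell shares, with cell loss under 80%, at 10 µM; inactive = the rest, inconclusive results apart.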 Shown is part of a subset that was picked to be rich in actives.

Experiment: tubulin staining increase by stabilizing compounds – imaging, high-content imaging, primary screen (AID 2205);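 as to % tubulin-high responders: anti alpha tubulin signal scored within the nucleus-defined area of each cell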;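 as to toxicity: 0% = mean cell density of plate MIN control wells and 100% = no cells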
Settings: HeLa tubulin immunostaining HCS, 24 h, at 10 µM; % Hoechst-high responders: measured here: nuclear condensation Hoechst responders, stronger effect = higher value, share of cells brighter than vehicle mean+2SD; % tubulin-high responders: stronger effect = higher value, share of cells brighter than vehicle mean+2SD; toxicity: measured here: cytotoxicity by cell density

| SMILES | % Hoechst-high responders | % tubulin-high responders | toxicity |
| --- | --- | --- | --- |
| COC(=O)c1ccccc1NS(=O)(=O)c1ccc2[nH]c(=O)[nH]c2c1 | 5.36% | 4.9% (inactive) | 0.144% |
| COc1ccc(C2C(C#N)=C(N)Oc3cc(N)ccc32)cc1OC (configuration not stated) | 17.3% | 44.5% (active) | 68% |
| Cc1ccc(C(=O)OCC(=O)NCc2ccc3c(c2)OCO3)s1 | 1.59% | 1.75% (inactive) | 6.77% |
| CCC1=C(C(=O)OC)C(c2cc(OC)ccc2OC)C(C#N)=C(N)O1 (configuration not stated) | 3.6% | 3.6% (inactive) | 4.77% |
| O=C(Nc1ccon1)c1sc2ccccc2c1Cl | 2.6% | 2.29% (inactive) | 5.2% |
| COc1ccc(-c2csc(Nc3ccc(O)cc3)n2)cc1 | 4.55% | 6.13% (inactive) | 2.94% |
| COc1cccc(C(=O)Nc2ccc(N3CCCC3)cc2)c1 | 30.7% | 25.7% (active) | 50.6% |
| Cc1ccc(CNC(=O)C2CC(c3ccccc3[N+](=O)[O-])=NO2)o1 (configuration not stated) | 2.18% | 1.45% (inactive) | 2.23% |
| Fc1c(F)c(C(F)(F)F)c(F)c(F)c1N1CCN(c2ccc3nnc(C(F)(F)F)n3n2)CC1 | 7.05% | 6.71% (active) | 8.52% |
| COc1ccc(C(=O)CSc2nnc(COc3ccccc3)n2Cc2ccco2)cc1 | 8.33% | 11.9% (inactive) | 4.55% |
| CCN(CC)C(=O)C(=O)c1cn(CC(=O)NCc2ccc3c(c2)OCO3)c2ccccc12 | 2.88% | 3.53% (inactive) | 7.75% |
| Cc1cc(C(=O)OCC(=O)NCc2ccco2)c(C)n1-c1ccccc1 | 31.8% | 24.1% (active) | 57.4% |
| O=C(c1cc(=O)c2ccccc2o1)N1CCN(c2ccccc2)CC1 | 2.26% | 4.68% (inactive) | 10.7% |
| COC(=O)C1=C(Nc2ccc(C)cc2)C=C(C)C(C(=O)OC)C1c1ccc(F)cc1 (configuration not stated) | 21.1% | 34.1% (active) | 39.5% |
| Oc1ccc(Cl)cc1/C=N/c1nc2ccccc2[nH]1 | 3.67% | 2.45% (inactive) | 20.5% |
| O=C(CCn1ccc([N+](=O)[O-])n1)Nc1nccs1 | 2.43% | 6.18% (inactive) | 8.86% |
| O=C(c1snnc1-c1ccccc1)N1CCOCC1 | 2.21% | 5.38% (inactive) | 8.24% |
| O=C(c1cnn(-c2ccc(Cl)cc2)c1)c1ccccc1O | 3.19% | 3.73% (inactive) | 2.4% |
| CCOC(=O)c1nc(-c2ccc3c(c2)OCO3)[nH]c1C | 10.2% | 26.6% (active) | 43% |
| O=C(Nc1ccn(Cc2ccccc2)n1)c1n[nH]c([N+](=O)[O-])c1Cl | 13.3% | 9.59% (active) | 24.4% |
| CCOC(=O)CC(NC(=O)C1c2ccccc2Oc2ccccc21)c1ccc(C)cc1 (configuration not stated) | 1.91% | 1.78% (inactive) | 3.3% |
| CN1CCN(C(=O)/C(=C\c2ccc3c(c2)OCO3)NC(=O)c2cccs2)CC1 | 1.07% | 1.67% (inactive) | 6.65% |
| Cc1ccc(-c2cc(=O)c3ccc(Cl)cc3[nH]2)cc1 | 1.34% | 2.15% (inactive) | 1.49% |
| Cc1ccc(S(=O)(=O)NC(=O)N2CCCC(C)(C)C2)cc1 | 0.922% | 1.38% (inactive) | 2.22% |
| CC(=O)c1ccc(Oc2cc(C)nc(-n3nc(C)cc3C)n2)cc1 | 57.9% | 17.9% (active) | 18.9% |

| SMILES | % Hoechst-high responders | % tubulin-high responders | toxicity |
| --- | --- | --- | --- |
| Cc1cc(C)c(C#N)c(SCC(=O)Nc2ccccc2)n1 | 2.87% | 3.04% (inactive) | 8.63% |
| CCOc1ccc(NC(=O)COc2ccc(C(=O)NC3CCCc4ccccc43)cc2OC)cc1 (configuration not stated) | 2.51% | 5.53% (inactive) | 4.7% |
| COCC(C)n1c(C)cc(C(=O)COc2ccc(C)nc2[N+](=O)[O-])c1C (configuration not stated) | 1.67% | 1.5% (inactive) | 6.06% |
| COc1ccc(Nc2oc(-c3ccccc3Cl)nc2C#N)cc1 | 19.8% | 22.5% (active) | 63.9% |
| O=C(Cc1ccccc1)NC(=S)Nc1ccc(N2CCCCC2)cc1 | 2.7% | 1.21% (inactive) | 5.2% |
| CSc1ncccc1C(=O)N1CCCC(CCC(=O)NCc2ccccc2F)C1 (configuration not stated) | 1.74% | 2.45% (inactive) | 3.21% |
| O=[N+]([O-])c1cccc(Nc2c3ccccc3nc3ccccc23)c1 | 32.2% | 22% (active) | 46.2% |
| COc1ccc2c(c1)C(c1cccs1)=NNC(c1cccnc1)=N2 | 1.1% | 2.37% (inactive) | 7.76% |
| Cc1ccc2nc(-c3ccncc3)cc(C(=O)Nc3ccc4c(c3)OCCO4)c2c1 | 4.59% | 3.49% (inactive) | 10% |
| COc1cc2c(cc1OC)C(c1ccc(C)o1)CC(=O)N2 (configuration not stated) | 2.57% | 2.94% (inactive) | 5.58% |
| Cc1ccc2nc(-c3ccccn3)cc(C(=O)Nc3ccc4c(c3)OCO4)c2c1 | 2.11% | 3.85% (inactive) | 5.75% |
| C=CCSC1=C(C#N)C(c2cc(Br)c(O)c(OC)c2)CC(=O)N1 (configuration not stated) | 5.45% | 1.66% (inactive) | 9.07% |
| Cc1cccc(CSc2nnc(NC(=O)CSc3nnc(C)s3)s2)c1 | 1.18% | 2.97% (inactive) | 12.2% |
| COc1cc(/C=C(\C#N)c2nc3c(s2)CC(C)CC3)ccc1O (configuration not stated) | 2.11% | 1.86% (inactive) | 0.488% |
| CN(NC(=O)c1ccccc1F)c1nc(C(F)(F)F)nc2ccccc12 | 59.1% | 12.1% (active) | 32.2% |
| CCCCc1cc2c(s1)CCCC/C2=N/O | 1.99% | 5.07% (inactive) | 0.0044% |
| C[n+]1ccccc1C1CCCC/C1=N\Nc1ccc([N+](=O)[O-])cc1[N+](=O)[O-] (configuration not stated) | 1.98% | 5.56% (inactive) | 5.84% |
| COC(=O)C1=C(Nc2ccc(OC)cc2)C=C(C)C(C(=O)OC)C1c1ccc(C)cc1 (configuration not stated) | 1.91% | 2.3% (inactive) | 12.1% |
| Cc1nn(CC2CC2)c(=O)n1N(C)c1ncc(C(F)(F)F)cc1Cl | 3.3% | 5.71% (inactive) | 3.78% |
| CCC(C)NC(=O)/C=C/c1ccc(S(=O)(=O)NCc2ccco2)cc1 (configuration not stated) | 1.97% | 1.46% (inactive) | 3.99% |
| COc1ccccc1NC1=NC2(CCCC2)N=C(N)N1 | 1.77% | 2.5% (inactive) | 14.7% |
| O=c1ccc2cc(S(=O)(=O)N3CCN(c4ccccc4)CC3)ccc2o1 | 1.39% | 0.945% (inactive) | 5.98% |
| CCCc1nc2c(c(=O)c3ccccc3n2C)c(=O)n1C1CCCCCC1 | 3.07% | 3.44% (inactive) | 9.47% |
| Cc1cccc(NC(=O)c2sc(-c3ccccc3)nc2-c2ccc([N+](=O)[O-])cc2)c1 | 5.34% | 2.13% (inactive) | 9.44% |
| CC(Sc1nnc2c(n1)C1CCC2(C)C1(C)C)C(=O)Nc1ccccc1 (configuration not stated) | 3% | 3.52% (inactive) | 9.4% |

| SMILES | % Hoechst-high responders | % tubulin-high responders | toxicity |
| --- | --- | --- | --- |
| CS(=O)(=O)Nc1ccc(C2=NN(S(C)(=O)=O)C(c3cccs3)C2)cc1 (configuration not stated) | 1.8% | 1.74% (inactive) | 6.29% |
| C/[N+]([O-])=C\c1ccc([N+](=O)[O-])o1 | 1.53% | 1.72% (inactive) | 3.24% |
| CCOc1ccc2c(c1)C(c1ccc(C)cc1)=NNC(c1ccc(C)cc1)=N2 | 14.4% | 37.8% (active) | 35.7% |
| FC(F)(F)c1nnc2ccc(N3CCN(c4ccccc4)CC3)nn12 | 1.98% | 0.88% (inactive) | 7.36% |
| Cc1csc(CN(C)C(=O)CC2C(=O)NCCN2CC(C)(C)C)n1 (configuration not stated) | 2.16% | 2.8% (inactive) | 7.49% |
| CCOc1cccc(/C=C/c2ccc3ccccc3n2)c1OC(C)=O | 3.95% | 5.51% (inactive) | 3.2% |
| O=C(COC(=O)/C=C/c1nc2ccccc2s1)Nc1ccccc1Oc1ccccc1 | 2.41% | 2.82% (inactive) | 3.33% |
| c1ccc(CN=C2Nc3ccccc3CS2)nc1 | 1.84% | 4.7% (inactive) | 4.5% |
| O=C(COC(=O)c1cnc(Cl)c(Cl)c1)NCc1ccco1 | 2.45% | 2.71% (inactive) | 7.79% |
| Cc1ccc(-c2csc(SCC(=O)Nc3cc(C)on3)n2)cc1 | 0.903% | 2.28% (inactive) | 2.29% |
| Cc1ccsc1C(=O)N/N=C/c1ccc([N+](=O)[O-])cc1 | 2.36% | 3.58% (inactive) | 0.132% |
| Cc1cccc(C)c1NC(=O)C(c1ccccc1)N1CC(=O)Nc2ccccc21 (configuration not stated) | 2.09% | 3.96% (inactive) | 8.51% |
| CCO[C@H]1OC(C(=O)Nc2ccccc2)=C[C@@H](C2CC2)[C@@H]1CCCO | 1.42% | 1.2% (inactive) | 3.73% |
| CCOc1ccc(NS(=O)(=O)c2ccc(C)c(C(N)=O)c2)cc1 | 2.61% | 1.97% (inactive) | 4.14% |
| CCOC(=O)c1cnc2ccc(F)cc2c1Nc1ccc2c(c1)OCCO2 | 3.26% | 2.38% (inactive) | 9.58% |
| CCOC(=O)c1sc2nc(CSc3ccccc3)[nH]c(=O)c2c1C | 28.5% | 17.6% (active) | 32.2% |
| C=CCn1c(SCc2c(C)noc2C)nc2sc3c(c2c1=O)CCC(C)C3 (configuration not stated) | 27.2% | 31.2% (active) | 44.4% |
| O=C(CN1CCN(Cc2ccc(F)cc2Cl)C1=O)NCc1cccs1 | 1.49% | 1.68% (inactive) | 2.53% |
| CCOC(=O)/C(=C\c1ccc([N+](=O)[O-])cc1)C(=O)c1cc(C(C)=O)c(Nc2ccccc2)s1 | 6.43% | 24.7% (active) | 66.1% |
| Cc1c(/C=N/N2C(=O)C3C4C=CC(C4)C3C2=O)c2ccccc2n1C (configuration not stated) | 1.92% | 5.53% (inactive) | 6.18% |
| Cc1cc(NC(=O)CSc2nc(C(C)C)nc3sc4c(c23)CCC(C)C4)no1 (configuration not stated) | 2.02% | 5.74% (inactive) | 9.29% |
| Cc1noc(C)c1S(=O)(=O)Nc1ccc(C(=O)N2CCN(c3ccc(F)cc3)CC2)cc1 | 2.09% | 1.32% (inactive) | 5.68% |
| COc1ccc(C2NC(=S)NC3=C2CCc2ccccc23)cc1OC (configuration not stated) | 3.43% | 3.22% (inactive) | 5.09% |
| O=C(NNC(=S)NC(=O)c1cn(-c2ccccc2)nc1-c1ccccc1)c1ccncc1 | 2.91% | 5.93% (inactive) | 6.44% |
